Experimental data reported in the supplement of paper PMC8728848.
Only a selection was taken, and the strongest signals are over-represented in it overall.

Experiments:
Assay in all cases: glycan array binding signal (z-score within array); higher = stronger binding
Details in all cases: glycan notation: IUPAC condensed, linker removed
[1] = target: Fuc(a1-2)Gal(b1-3)GlcNAc(b1-2)Man(a1-3)[Fuc(a1-2)Gal(b1-3)GlcNAc(b1-2)Man(a1-6)]Man(b1-4)GlcNAc(b1-4)GlcNAc
Summary of the method: (§1)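 From the Consortium for Functional Glycomics database, 3228 arrays were curated, keeping only those whose protein sequence was available. Binding is given as a within-array Z-score averaged across arrays sharing a protein sequence and across linkers. Negative Z-scores can be read as non-binding.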

[2] = target: Fuc(a1-2)Gal(b1-4)GlcNAc(b1-2)Man(a1-3)[Fuc(a1-2)Gal(b1-4)GlcNAc(b1-2)Man(a1-6)]Man(b1-4)GlcNAc(b1-4)[Fuc(a1-6)]GlcNAc
Summary of the method: as §1

[3] = target: Fuc(a1-2)[Gal(a1-3)]Gal(b1-3)GlcNAc(b1-3)GalNAc
Summary of the method: as §1

[4] = target: Fuc(a1-2)[GalNAc(a1-3)]Gal(b1-4)GlcNAc
Summary of the method: as §1

[5] = target: Fuc(a1-2)[GalNAc(a1-3)]Gal(b1-4)GlcNAc(b1-2)Man(a1-3)[Fuc(a1-2)[GalNAc(a1-3)]Gal(b1-4)GlcNAc(b1-2)Man(a1-6)]Man(b1-4)GlcNAc(b1-4)[Fuc(a1-6)]GlcNAc
Summary of the method: as §1

[6] = target: Fuc(a1-2)[GalNAc(a1-3)]Gal(b1-4)[Fuc(a1-3)]GlcNAc(b1-3)GalNAc
Summary of the method: as §1

[7] = target: Fuc(a1-2)[GalNAc(b1-3)]Gal
Summary of the method: as §1

[8] = target: Fuc(a1-3)[Gal(b1-4)]GlcNAc(b1-2)Man(a1-3)[Fuc(a1-3)[Gal(b1-4)]GlcNAc(b1-2)Man(a1-6)]Man(b1-4)GlcNAc(b1-4)GlcNAc
Summary of the method: as §1

[9] = target: Gal(a1-3)Gal(b1-4)GlcNAc(b1-2)Man(a1-3)[Gal(a1-3)Gal(b1-4)GlcNAc(b1-2)Man(a1-6)]Man(b1-4)GlcNAc(b1-4)GlcNAc
Summary of the method: as §1

[10] = target: Gal(a1-3)Gal(b1-4)GlcNAc(b1-6)GalNAc
Summary of the method: as §1

Gal(a1-3)GalNAc = target: Gal(a1-3)GalNAc
Summary of the method: as §1

Gal(a1-4)Gal(b1-4)GlcNAc = target: Gal(a1-4)Gal(b1-4)GlcNAc
Summary of the method: as §1

Gal(b1-3)GlcNAc = target: Gal(b1-3)GlcNAc
Summary of the method: as §1

[11] = target: Gal(b1-3)GlcNAc(b1-2)[Gal(b1-3)GlcNAc(b1-6)]Man(a1-6)[Gal(b1-3)GlcNAc(b1-2)Man(a1-3)]Man(b1-4)GlcNAc(b1-4)GlcNAc
Summary of the method: as §1

[12] = target: Gal(b1-3)GlcNAc(b1-6)[Gal(b1-3)]GalNAc
Summary of the method: as §1

[13] = target: Gal(b1-3)[Fuc(a1-4)]GlcNAc(b1-2)Man(a1-3)[Gal(b1-3)[Fuc(a1-4)]GlcNAc(b1-2)Man(a1-6)]Man(b1-4)GlcNAc(b1-4)[Fuc(a1-6)]GlcNAc
Summary of the method: as §1

[14] = target: Gal(b1-3)[Neu5Ac(a2-6)]GlcNAc(b1-4)Gal(b1-4)Glc
Summary of the method: as §1

Gal(b1-4)Gal = target: Gal(b1-4)Gal
Summary of the method: as §1

[15] = target: Gal(b1-4)GlcNAc(a1-6)Gal(b1-4)GlcNAc
Summary of the method: as §1

[16] = target: Gal(b1-4)GlcNAc(b1-2)Man(a1-3)Man(b1-4)GlcNAc(b1-4)GlcNAc
Summary of the method: as §1

[17] = target: Gal(b1-4)GlcNAc(b1-2)Man(a1-3)[Gal(b1-4)GlcNAc(b1-2)Man(a1-6)][Gal(b1-4)GlcNAc(b1-4)]Man(b1-4)GlcNAc(b1-4)[Fuc(a1-6)]GlcNAc
Summary of the method: as §1

[18] = target: Gal(b1-4)GlcNAc(b1-2)[Gal(b1-4)GlcNAc(b1-6)]Man(a1-6)[GlcNAc(b1-4)][Gal(b1-4)GlcNAc(b1-2)Man(a1-3)]Man(b1-4)GlcNAc(b1-4)GlcNAc
Summary of the method: as §1

[19] = target: Gal(b1-4)GlcNAc(b1-3)Gal(b1-4)GlcNAc(b1-2)[Gal(b1-4)GlcNAc(b1-3)Gal(b1-4)GlcNAc(b1-6)]Man(a1-6)[Gal(b1-4)GlcNAc(b1-3)Gal(b1-4)GlcNAc(b1-2)Man(a1-3)]Man(b1-4)GlcNAc(b1-4)GlcNAc
Summary of the method: as §1

[20] = target: Gal(b1-4)GlcNAc(b1-3)Gal(b1-4)GlcNAc(b1-2)[Gal(b1-4)GlcNAc(b1-3)Gal(b1-4)GlcNAc(b1-6)]Man(a1-6)[Gal(b1-4)GlcNAc(b1-3)Gal(b1-4)GlcNAc(b1-2)Man(a1-3)]Man(b1-4)GlcNAc(b1-4)[Fuc(a1-6)]GlcNAc
Summary of the method: as §1

[21] = target: Gal(b1-4)GlcNAc(b1-3)Gal(b1-4)GlcNAc(b1-3)Gal(b1-4)GlcNAc(b1-2)Man(a1-3)[Gal(b1-4)GlcNAc(b1-3)Gal(b1-4)GlcNAc(b1-3)Gal(b1-4)GlcNAc(b1-2)Man(a1-6)]Man(b1-4)GlcNAc(b1-4)[Fuc(a1-6)]GlcNAc
Summary of the method: as §1

[22] = target: Gal(b1-4)GlcNAc(b1-3)Gal(b1-4)GlcNAc(b1-3)Gal(b1-4)GlcNAc(b1-3)Gal(b1-4)GlcNAc(b1-2)Man(a1-3)[Gal(b1-4)GlcNAc(b1-3)Gal(b1-4)GlcNAc(b1-3)Gal(b1-4)GlcNAc(b1-3)Gal(b1-4)GlcNAc(b1-2)Man(a1-6)]Man(b1-4)GlcNAc(b1-4)GlcNAc
Summary of the method: as §1

[23] = target: Gal(b1-4)GlcNAc(b1-3)Gal(b1-4)GlcNAc(b1-3)Gal(b1-4)GlcNAc(b1-3)Gal(b1-4)GlcNAc(b1-3)Gal(b1-4)GlcNAc(b1-2)Man(a1-3)[Gal(b1-4)GlcNAc(b1-3)Gal(b1-4)GlcNAc(b1-3)Gal(b1-4)GlcNAc(b1-3)Gal(b1-4)GlcNAc(b1-3)Gal(b1-4)GlcNAc(b1-2)Man(a1-6)]Man(b1-4)GlcNAc(b1-4)GlcNAc
Summary of the method: as §1

[24] = target: Gal(b1-4)GlcNAc(b1-3)Gal(b1-4)GlcNAc(b1-3)Gal(b1-4)GlcNAc(b1-3)Gal(b1-4)GlcNAc(b1-3)Gal(b1-4)GlcNAc(b1-2)Man(a1-3)[Gal(b1-4)GlcNAc(b1-3)Gal(b1-4)GlcNAc(b1-3)Gal(b1-4)GlcNAc(b1-3)Gal(b1-4)GlcNAc(b1-3)Gal(b1-4)GlcNAc(b1-2)Man(a1-6)]Man(b1-4)GlcNAc(b1-4)[Fuc(a1-6)]GlcNAc
Summary of the method: as §1

[25] = target: Gal(b1-4)GlcNAc(b1-3)Gal(b1-4)GlcNAc(b1-6)[Gal(b1-3)]GalNAc
Summary of the method: as §1

[26] = target: Gal(b1-4)GlcNAc(b1-6)[Gal(b1-3)]GalNAc
Summary of the method: as §1

B1: SspB A3vp1 (Streptococcus gordonii), Q54186 (protein)
chain: MTNEADYQAKLAAYQTELARVQKANADAKATYEKAVEDNKAKNAAIKAENEEIKQRNAVAKTDYEAKLAKYEADLAKYKKEFAAYTAALAEAESKKKQDGYLSEPRSQSLNFKSEPNAIRTIDSSVHQYGQQELDALVKSWGISPTNPDRKKSRAYSYFNAINSNNTYAKLVLEKDKPVDVTYTGLKNSSFNGKKISKVVYTYTLKETGFNDGTKMTMFASSDPTVTAWYNDYFTSTNINVKVKFYDEEGQLMNLTGGLVNFSSLNRGNGSGAIDKDAIESVRNFNGRYIPISGSSIKIHENNSAYADSSNAEKSLGARWNTSEWDTTSSPNNWYGAIVGEITQSEISFNMASSKSGNIWFAFNSNINAIGVPTKPVAPTAPTQPMYETEKPLEPAPVAPSYENEPTPPVKTPDQPEPSKPAAALEHHHHHH
In the case of B1, the “glycan array binding signal (z-score)” value [1] is reported as 6.26, the “glycan array binding signal (z-score)” value [2] is reported as -0.372 and the “glycan array binding signal (z-score)” value [3] is reported as 0.099. For the same binder, the “glycan array binding signal (z-score)” value [4] was -0.651, the “glycan array binding signal (z-score)” value [5] was 0.127 and the “glycan array binding signal (z-score)” value [6] was 3.5. The “glycan array binding signal (z-score)” value [7] was -1.11, the “glycan array binding signal (z-score)” value [8] was 0.062 and the “glycan array binding signal (z-score)” value [9] was 1.84. The “glycan array binding signal (z-score)” value [10] was -0.506, the “glycan array binding signal (z-score)” value (Gal(a1-3)GalNAc) was -0.575 and the “glycan array binding signal (z-score)” value (Gal(a1-4)Gal(b1-4)GlcNAc) was 0.692. For the same binder, the “glycan array binding signal (z-score)” value (Gal(b1-3)GlcNAc) was -0.432, the “glycan array binding signal (z-score)” value [11] was 1.46 and the “glycan array binding signal (z-score)” value [12] was 0.011. The “glycan array binding signal (z-score)” value [13] was 0.75, the “glycan array binding signal (z-score)” value [14] was -0.063 and the “glycan array binding signal (z-score)” value (Gal(b1-4)Gal) was -0.088. The “glycan array binding signal (z-score)” value [15] was -0.728, the “glycan array binding signal (z-score)” value [16] was -0.334 and the “glycan array binding signal (z-score)” value [17] was 3.03. The “glycan array binding signal (z-score)” value [18] was 0.194, the “glycan array binding signal (z-score)” value [19] was 3.16 and the “glycan array binding signal (z-score)” value [20] was 3.01. For the same binder, the “glycan array binding signal (z-score)” value [21] was 3.73, the “glycan array binding signal (z-score)” value [22] was 3.61 and the “glycan array binding signal (z-score)” value [23] was 3.36. The “glycan array binding signal (z-score)” value [24] was 3.38, the “glycan array binding signal (z-score)” value [25] was 2.1 and the “glycan array binding signal (z-score)” value [26] was 0.609.
